High-throughput results deposited in PubChem by National Center for Advancing Translational Sciences (NCATS).
HPGD block: inhibitors of human 15-hydroxyprostaglandin dehydrogenase (HPGD) | P15428 | purified HPGD, NADH fluorescence kinetic, PGE2 substrate | 150,000 tested, 4.3% active | Potency, µM, usual class: inhibitors
Target sequence (P15428 whole entry, looked up): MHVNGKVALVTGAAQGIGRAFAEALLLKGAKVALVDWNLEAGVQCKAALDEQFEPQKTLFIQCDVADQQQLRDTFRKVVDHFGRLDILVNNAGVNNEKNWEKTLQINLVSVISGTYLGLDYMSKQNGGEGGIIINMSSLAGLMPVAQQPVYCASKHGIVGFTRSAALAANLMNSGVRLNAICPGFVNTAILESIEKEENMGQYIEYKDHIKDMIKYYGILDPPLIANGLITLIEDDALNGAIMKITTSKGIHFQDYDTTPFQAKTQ
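20 nM HPGD preincubated 15 min at room temperature with compound in 50 mM Tris-HCl pH 8, 0.01% Tween 20. Started with 1 mM NAD+ and 30 uM prostaglandin E2; NADH fluorescence (360/450 nm) read 5 times over 30-s intervals, last minus first.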
Tau ThT inhib: tau fibrillization inhibition (ThT binding); P10636; recombinant tau K18 P301L, heparin-induced fibrillization, ThT fluorescence; Potency, µM (series often up to 57.4 µM), hits mostly inhibitors; 270,000 tested, 2.1% active; active = well fitted curve in the direction sought with a large enough effect; inconclusive = small, poorly fitted or top-dose-only effect, or another doubt; inactive = no such curve, though single readings can be large; an effect the other way counts as inactive or inconclusive; also: nearly all actives have a fitted effect of over 55% in size
Target sequence (P10636 561-689 P618L limits assumed): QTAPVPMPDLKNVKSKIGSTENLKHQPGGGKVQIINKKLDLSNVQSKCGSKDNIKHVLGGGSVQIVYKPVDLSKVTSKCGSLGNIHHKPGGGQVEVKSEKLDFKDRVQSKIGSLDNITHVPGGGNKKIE
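Fibril formation assay: tau K18 P301L at 15 uM with trace Alexa 594 label, heparin inducer 20 uM, pH 7 sodium acetate buffer, 37 C for 6 hr; endpoint ThT signal.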
Tau fluor counter: counter-screen for tau fibril formation inhibitors; tau K18 P301L (four-repeat tau fragment) Alexa594 fluorescence, heparin fibrillization; Potency, µM (series often up to 57.7 µM); 280,000 tested, 0.93% active; AID 1463; active = well fitted curve in the direction sought with a large enough effect; inconclusive = small, poorly fitted or top-dose-only effect, or another doubt; inactive = no such curve, though single readings can be large; an effect the other way counts as inactive or inconclusive; also: nearly all actives have a fitted effect of over 55% in size
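Human K18 P301L tau (15 uM unlabeled plus 0.24 uM Alexa 594-labeled, final) in 100 mM sodium acetate pH 7 was mixed with compound and 20 uM heparin and incubated 6 hr at 37 C.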
Tau FP inhib: blocks human tau fibril formation measured by polarization | 280,000 tested, 0.39% active | Potency, µM (doses to about 57.7 µM), hits mostly inhibitors | P10636 | K18 P301L tau heparin fibrillization, Alexa594 FP, 6 h; active = well fitted curve in the direction sought with a large enough effect; inconclusive = small, poorly fitted or top-dose-only effect, or another doubt; inactive = no such curve, though single readings can be large; an effect the other way counts as inactive or inconclusive; also: nearly all actives have a fitted effect of over 55% in size
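Steps: dispense K18 P301L tau (15 uM plus 0.24 uM Alexa 594 tracer, final) in pH 7 sodium acetate; add compound; add heparin (20 uM final); incubate 6 hr, 37 C; add ThT (30 uM final); after 1 hr ambient, read FP.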
KDM4E inh: JMJD2E (human) inhibition. B2RXH2. 230,000 tested, 1.6% active. JMJD2E catalytic domain, FDH-coupled NADH fluorescence (FDH is formaldehyde dehydrogenase). Potency, µM (top dose mostly 57.1 µM), usual class: inhibitors; also: nearly all actives have a fitted effect of over 50% in size
Target sequence (B2RXH2 1-337 limits assumed): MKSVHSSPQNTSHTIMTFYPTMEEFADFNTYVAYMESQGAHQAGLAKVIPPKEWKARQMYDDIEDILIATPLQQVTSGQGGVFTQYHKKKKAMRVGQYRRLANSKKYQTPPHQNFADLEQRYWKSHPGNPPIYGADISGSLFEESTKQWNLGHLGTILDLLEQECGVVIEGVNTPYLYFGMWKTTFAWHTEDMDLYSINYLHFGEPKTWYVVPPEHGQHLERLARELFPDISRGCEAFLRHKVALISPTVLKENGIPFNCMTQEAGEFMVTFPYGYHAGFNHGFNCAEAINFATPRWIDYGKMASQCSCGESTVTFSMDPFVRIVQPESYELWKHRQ
ALDH1A1 inh: ALDH1A1 (human) enzyme inhibition. Potency, µM (series often up to 75.3 µM), most hits filed as inhibitors. P00352. AID 1030. 220,000 tested, 7.3% active. Purified ALDH1A1, NADH fluorescence, propionaldehyde substrate
A number is an active result; ! = a repeat was not active; [ ] = another dose, or the depositor's remark. The list is not random: actives were taken first. Their share in the collection is about 9.9%. Unless noted, calls follow the shape of the dose curve; as a rule, active = well fitted inhibition curve with a large enough effect (not every such curve was filed as active); inconclusive = small, poorly fitted or top-dose-only effect, or another doubt; inactive = no such curve, though single readings can be large or run the other way.

Results for O=S(=O)(Nc1nc2ccc(S(=O)(=O)N3CCCCC3)cc2s1)c1ccccc1 ?
HPGD block: 8.91µM; Tau ThT inhib: inactive; Tau fluor counter: inactive; Tau FP inhib: inactive; KDM4E inh: inactive; ALDH1A1 inh: 0.355µM

Results for CCOc1cc(C(=O)Nc2cccc3ncccc23)cc(OCC)c1OCC ?
HPGD block: inactive; Tau ThT inhib: inactive; Tau fluor counter: inactive; Tau FP inhib: inactive; KDM4E inh: inactive; ALDH1A1 inh: inactive

What do the screens show for `O=C(/C=C/c1ccccc1Cl)NCc1ccco1`?
HPGD block: 14µM; Tau ThT inhib: inactive; Tau fluor counter: inactive; Tau FP inhib: inactive; KDM4E inh: inactive; ALDH1A1 inh: inconclusive

What do the screens show for `Cc1sc(NC(=O)c2ccccc2)c(C(=O)NC(C)C)c1C`?
HPGD block: inconclusive; Tau ThT inhib: inactive; Tau fluor counter: inactive; Tau FP inhib: inactive; KDM4E inh: inactive; ALDH1A1 inh: inconclusive

Results for Cc1ccc(O)c(C(=O)CC(=O)c2cccc(F)c2)c1 ?
HPGD block: 22µM; Tau ThT inhib: inconclusive; Tau fluor counter: inactive; Tau FP inhib: inactive; KDM4E inh: inconclusive; ALDH1A1 inh: inactive

Results for CO[C@@H]1COC(=O)C/C=C\[C@@H](C)[C@H](OC)COC(=O)[C@H](COCc2ccccc2)NC(=O)C/C=C\[C@H]1C ?
Tau ThT inhib: inactive[11.5 µM]; Tau fluor counter: inactive[11.6 µM]; Tau FP inhib: inconclusive; ALDH1A1 inh: inactive[13.5 µM]

What do the screens show for `COc1ccc(-c2cc(=O)c3c(OC)c(OC)c(OC)c(OC)c3o2)cc1`?
HPGD block: inactive; Tau ThT inhib: inactive; Tau fluor counter: inactive; Tau FP inhib: inactive; KDM4E inh: inactive; ALDH1A1 inh: 1.41µM

What do the screens show for `CCOC(=O)c1sc(NC(=O)CSc2nncs2)c(C(=O)OCC)c1C`?
HPGD block: 28.2µM; Tau ThT inhib: inactive; Tau fluor counter: inactive; Tau FP inhib: inactive; KDM4E inh: inactive; ALDH1A1 inh: inconclusive

How did COc1ccc(C(=O)NCc2ccc3c(c2)CCN3C(=O)c2ccncc2)cc1 do in these assays?
Tau ThT inhib: inactive; Tau fluor counter: inactive; Tau FP inhib: inactive

How did Oc1ccccc1/C=N/Nc1nccnc1Cl do in these assays?
HPGD block: inactive; Tau ThT inhib: inactive; Tau fluor counter: inactive; Tau FP inhib: inactive; KDM4E inh: 25µM; ALDH1A1 inh: inactive

What do the screens show for `C=CCn1c(SCc2c(C)noc2C)nc2ccccc2c1=O`?
HPGD block: inactive; Tau ThT inhib: inactive; Tau fluor counter: inactive; Tau FP inhib: inactive; KDM4E inh: inactive; ALDH1A1 inh: inactive

How did Cc1c(NS(=O)(=O)c2ccc3c(c2)OCCO3)cccc1-c1nc2cccnc2s1 do in these assays?
HPGD block: inactive; Tau ThT inhib: inactive; Tau fluor counter: inactive; Tau FP inhib: inactive; KDM4E inh: inconclusive; ALDH1A1 inh: 16µM

What do the screens show for `Cc1ccc(-c2ccc(C(=O)O)o2)cc1Cl`?
Tau ThT inhib: inactive; Tau fluor counter: inactive; Tau FP inhib: inactive; KDM4E inh: inconclusive

Results for N#Cc1ccc(N=c2ssnc2Cl)cc1 ?
HPGD block: 2µM; Tau ThT inhib: 20µM; Tau fluor counter: inactive; Tau FP inhib: inconclusive; KDM4E inh: inconclusive; ALDH1A1 inh: 1.6µM

Results for COc1ccc2nc(/N=C/c3c(C)[nH]n(-c4ccc(C)cc4)c3=O)sc2c1 ?
HPGD block: inactive; Tau ThT inhib: 18µM; Tau fluor counter: inconclusive; Tau FP inhib: inactive; KDM4E inh: inactive; ALDH1A1 inh: inconclusive

What do the screens show for `Cc1[nH]c2ccccc2c1N=Nc1ccccc1C(=O)O`?
HPGD block: 14.1µM; Tau ThT inhib: inconclusive; Tau fluor counter: inconclusive; Tau FP inhib: inactive; KDM4E inh: inactive; ALDH1A1 inh: inconclusive

What do the screens show for `CC(=O)n1c(Cl)c(NC(=O)CCl)c2ccccc21`?
HPGD block: inactive; Tau ThT inhib: inactive; Tau fluor counter: inactive; Tau FP inhib: inactive; KDM4E inh: inactive; ALDH1A1 inh: 22µM

What do the screens show for `CCCCCC(=O)Nc1sc(C)c(C)c1C#N`?
HPGD block: 25µM; Tau ThT inhib: inactive; Tau fluor counter: inactive; Tau FP inhib: inactive; KDM4E inh: inactive; ALDH1A1 inh: 10µM

Results for CCCOc1ccccc1-c1nc2n[nH]nc2c(=O)[nH]1 ?
HPGD block: 8.9µM; Tau ThT inhib: inconclusive; Tau fluor counter: inactive; Tau FP inhib: inconclusive; KDM4E inh: inactive; ALDH1A1 inh: 20µM!

Results for Cc1ccc(C(c2sc3nc(-c4ccco4)nn3c2O)N2CCCCC2)cc1 (stereo unspecified) ?
Tau ThT inhib: inconclusive; Tau fluor counter: inactive; Tau FP inhib: inactive

Results for Clc1ccc(-c2nnc3sc(Cc4cccs4)nn23)cc1 ?
HPGD block: inactive; Tau ThT inhib: inactive; Tau fluor counter: inactive; Tau FP inhib: inactive; KDM4E inh: inactive; ALDH1A1 inh: 22µM

What do the screens show for `COC(=O)c1ccc(OC(=O)C2CC(=O)N(c3cccc(C)c3)C2)cc1` (stereo unspecified)?
HPGD block: inconclusive; Tau ThT inhib: inconclusive; Tau fluor counter: inactive; Tau FP inhib: inactive; KDM4E inh: inactive; ALDH1A1 inh: 17.8µM

What do the screens show for `CN(/N=C/c1cc([N+](=O)[O-])ccc1O)c1ccccc1`?
HPGD block: inactive; Tau ThT inhib: inconclusive; Tau fluor counter: inactive; Tau FP inhib: inactive; KDM4E inh: inactive; ALDH1A1 inh: inactive

Results for Cc1ccccc1C(=O)c1c[nH]c(C(=O)NCC2CCCO2)c1 (stereo unspecified) ?
HPGD block: 6.3µM; Tau ThT inhib: inactive; Tau fluor counter: inactive; Tau FP inhib: inactive; KDM4E inh: inactive; ALDH1A1 inh: inconclusive

What do the screens show for `COc1ccc(OC)c(C2CC(=O)c3c([nH]c(C(=O)OC4CCC(C)CC4)c3C)C2)c1` (stereo unspecified)?
Tau ThT inhib: inactive; Tau fluor counter: inactive; Tau FP inhib: inactive

How did COC(=O)c1ccc(CSc2cc(C)c3cccc(C)c3n2)o1 do in these assays?
Tau ThT inhib: inactive; Tau fluor counter: inactive; Tau FP inhib: inconclusive; KDM4E inh: inactive; ALDH1A1 inh: inconclusive

How did Cc1ccc2nc(SC(C)C(=O)Nc3cccc([N+](=O)[O-])c3)[nH]c2c1 (stereo unspecified) do in these assays?
HPGD block: inconclusive; Tau ThT inhib: inactive; Tau fluor counter: inactive; Tau FP inhib: inactive; KDM4E inh: inactive; ALDH1A1 inh: inactive

What do the screens show for `COC(=O)c1c(NC(=O)COC(=O)Cn2cnc3ccccc32)sc(C)c1C`?
HPGD block: inactive; Tau ThT inhib: inactive; Tau fluor counter: inactive; Tau FP inhib: inactive; KDM4E inh: inconclusive; ALDH1A1 inh: 25µM

Results for COc1cccc(CCNC(=O)c2ccc(Cn3c(SCc4ccccc4)nc4cccnc43)cc2)c1 ?
Tau ThT inhib: inactive; Tau fluor counter: inconclusive; Tau FP inhib: inactive

Results for O=C(Nc1ccc(N2CCOCC2)cc1N1CCOCC1)c1cccs1 ?
HPGD block: inactive; Tau ThT inhib: inactive; Tau fluor counter: inactive; Tau FP inhib: inactive; KDM4E inh: inactive; ALDH1A1 inh: inactive

How did COc1ccccc1-n1c(=O)c(C#N)c(-c2ccc([N+](=O)[O-])cc2)c2cc(C(=O)c3cc(F)ccc3O)cnc21 do in these assays?
Tau ThT inhib: inactive; Tau fluor counter: inactive; Tau FP inhib: inactive; KDM4E inh: inactive; ALDH1A1 inh: inactive
